Reference: PubChem BioAssay (Tox21)
Calls of active or inactive are those of the source. Calls follow the shape of the dose curve; as a rule, active = well fitted activation curve with a large enough effect in the repeat runs; inconclusive = weak or mixed curves; inactive = flat fitted curve, though single readings scatter.

Assay: A CellTox Green Cytotoxicity Assay to monitor cytotoxicity in HEK293 cells - 0 hour (AID 1224869); also: nearly all actives have a fitted effect of over 50% in size
Settings: CellTox Green fluorescence; series mostly up to 76.8 µM; cytotoxicity: at the top concentration
Text: National Center for Advancing Translational Sciences [NCATS]
NIH Chemical Genomics Center [NCGC]
U.S. Environmental Protection Agency [EPA]
National Institutes of Environmental Health Sciences [NIEHS]
National Toxicology Program [NTP]
Cell-based models are critical for drug discovery. Determining the natural cytotoxic effects resulting from test compounds is an essential research activity. A CellTox Green Cytotoxicity Assay to monitor cytotoxicity in real time of continues cell culture during 40 hours of the compound treatment was used to screen Tox21 10K library compounds in Hek293 cells. CellTox Green Cytotoxicity Assay is a nonlytic, homogeneous, biofluorescent method to measure cytotoxicity in cell culture after experimental manipulation. The assay system uses a proprietary asymmetric cyanine dye that is excluded from viable cells but preferentially stains the dead cell's DNA. […] Viable cells produce no appreciable increases in fluorescence. Therefore, the fluorescence signal produced by the binding interaction with dead cell DNA is proportional to cytotoxicity.
The mixture of Hek293 cell suspension and reagents were dispensed at 600cells/6 ul/well in 1536-well tissue culture treated black solid bottom plates using a Multidrop dispenser. After the assay plates were incubated at a 37 C/5% CO2 incubator for 5 hours, 23 nL of compounds dissolved in DMSO, positive and negative controls was transferred to the assay plate by a pintool work station. The plates were incubated at 37 C for 40 hours. The fluorescence intensity were measured at 0h, 8h, 16h, 24h, 32h and 40h time points using ViewLux plate reader during compound treatment.
% is scaled to controls: 0 for no effect and ±100 for the full control effect.

Q: Which “cytotoxicity” value does the source give for `O=Cc1ccc(F)c(Br)c1` here?
A: 10.6% (inactive)

Q: Which “cytotoxicity” value does the source give for `C=CC(C)(O)CC/C=C(\C)CCC=C(C)C` (stereo not given) here?
A: 12.9% (inactive)

Q: For `CCCCCCC`, which “cytotoxicity” value is on record?
A: 12.6% (inactive)

Q: With `CC1=CC(=O)CC(C)(C)C1=O` as the molecule, how does the “cytotoxicity” value read?
A: 6.67% (inactive)

Q: Which “cytotoxicity” value does the source give for `COc1cc(C)ccc1C(C)C` here?
A: 0.462% (inactive)

Q: Which “cytotoxicity” value does the source give for `CC(C)NC[C@@H](O)COc1cccc2ccccc12` here?
A: -5.03% [at 35.3 µM] (inactive)

Q: Which “cytotoxicity” value does the source give for `COc1cc2c(cc1N)oc1ccccc12` here?
A: -2.14% (inactive)

Q: With `Cc1c(C(=O)NCCO)[n+](=O)c2ccccc2n1[O-]` as the molecule, how does the “cytotoxicity” value read?
A: 0.905% [at 35.3 µM] (inactive)

Q: Which “cytotoxicity” value does the source give for `CC(C)(C)c1cccc(O)c1` here?
A: -7.98% (inactive)

Q: With `CCC(=O)Nc1ccc(O)cc1` as the molecule, how does the “cytotoxicity” value read?
A: 0.033% [at 35.3 µM] (inactive)

Q: Which “cytotoxicity” value does the source give for `O=C1CCN(c2ccccc2)N1` here?
A: 2.89% (inactive)

Q: Which “cytotoxicity” value does the source give for `Cc1cc2c(s1)Nc1ccccc1N=C2N1CCN(C)CC1` here?
A: -0.0283% [at 35.3 µM] (inactive)

Q: With `O=C(CC(=O)C(F)(F)F)c1ccccc1` as the molecule, how does the “cytotoxicity” value read?
A: 1.79% (inactive)

Q: With `Cc1ccccc1C(=O)Nc1ccc(C(=O)N2CCCC(O)c3cc(Cl)ccc32)c(C)c1` (stereo not given) as the molecule, how does the “cytotoxicity” value read?
A: -2.11% [at 35.3 µM] (inactive)

Q: With `CCCCC1CCC(=O)O1` (stereo not given) as the molecule, how does the “cytotoxicity” value read?
A: -0.937% (inactive)

Q: For `O=C1CCCCCCCCCCC(=O)OCCO1`, which “cytotoxicity” value is on record?
A: 0.205% (inactive)

Q: With `NNS(=O)(=O)c1ccc(Oc2ccc(S(=O)(=O)NN)cc2)cc1` as the molecule, how does the “cytotoxicity” value read?
A: 2.49% (inactive)

Q: For `Cc1ccc([N+](=O)[O-])c(N)c1`, which “cytotoxicity” value is on record?
A: -1.97% (inactive)

Q: For `CCCCC(=O)O[C@]1(C(=O)CO)[C@H](C)C[C@H]2[C@@H]3CCC4=CC(=O)C=C[C@]4(C)[C@@]3(F)[C@@H](O)C[C@@]21C`, which “cytotoxicity” value is on record?
A: -0.344% [at 35.3 µM] (inactive)

Q: For `C=Cc1ccccc1`, which “cytotoxicity” value is on record?
A: -0.614% (inactive)

Q: Which “cytotoxicity” value does the source give for `O=C(C(Cl)Cl)N1CCOC12CCCCC2` here?
A: 2.6% (inactive)

Q: With `CC(C)O` as the molecule, how does the “cytotoxicity” value read?
A: 1.63% (inactive)

Q: For `O=C1Nc2ccc([N+](=O)[O-])cc2C1=O`, which “cytotoxicity” value is on record?
A: -19.4% (inactive)

Q: With `O=C1CCCCC1C1CCCCC1` (stereo not given) as the molecule, how does the “cytotoxicity” value read?
A: -4.42% (inactive)

Q: With `C=CCCCCCCCCO` as the molecule, how does the “cytotoxicity” value read?
A: -4.72% (inactive)

Q: Which “cytotoxicity” value does the source give for `CCOc1ccc(NC(N)=O)cc1` here?
A: 0.196% (inactive)

Q: Which “cytotoxicity” value does the source give for `COC(=O)C(C)O` (stereo not given) here?
A: -3.25% (inactive)

Q: Which “cytotoxicity” value does the source give for `CCCNC(C)C(=O)Nc1c(C)csc1C(=O)OC` (stereo not given) here?
A: -0.0895% [at 35.3 µM] (inactive)

Q: Which “cytotoxicity” value does the source give for `Cc1onc(-c2ccccc2)c1C(=O)Cl` here?
A: -0.0596% [at 35.3 µM] (inactive)

Q: Which “cytotoxicity” value does the source give for `CNCCC(Oc1ccccc1OC)c1ccccc1` (stereo not given) here?
A: -0.61% [at 35.3 µM] (inactive)

Q: Which “cytotoxicity” value does the source give for `CCN(O)CC` here?
A: -0.226% (inactive)

Q: For `COc1nc(C)nc(NC(=O)NS(=O)(=O)c2ccccc2OCCCl)n1`, which “cytotoxicity” value is on record?
A: 7.38% (inactive)

Q: For `Cc1c(N)cccc1N`, which “cytotoxicity” value is on record?
A: 2.2% (inactive)

Q: For `CCCOc1ccc2c(c1)CC[C@@H]1[C@@H]2CC[C@]2(C)C(OC)CC[C@@H]12` (stereo not given in full), which “cytotoxicity” value is on record?
A: -0.351% [at 35.3 µM] (inactive)

Q: For `O=c1oc2c(O)c(O)cc3c(=O)oc4c(O)c(O)cc1c4c23`, which cytotoxicity is on record?
A: 10.4% [at 15.8 µM] (inactive)

Q: For `Cc1ccc(C(C)C)cc1O`, which “cytotoxicity” value is on record?
A: -11.2% (inactive)

Q: For `CC(C)=CCC[C@](C)(O)[C@@H]1CC=C(C)CC1`, which “cytotoxicity” value is on record?
A: 9.35% (inactive)

Q: Which “cytotoxicity” value does the source give for `O=c1[nH]c(=O)n([C@H]2C[C@H](O)[C@@H](CO)O2)cc1C(F)(F)F` here?
A: 23.8% [at 35.3 µM] (inactive)

Q: Which “cytotoxicity” value does the source give for `CC1(O)CSC(C)(O)CS1` (stereo not given) here?
A: 3.04% (inactive)

Q: For `C/C(=N\O)[C@@H](C)NCC(C)(C)CN[C@H](C)/C(C)=N/O`, which “cytotoxicity” value is on record?
A: -0.699% [at 35.3 µM] (inactive)
